Where “and” joins values, the source holds several entries; their conditions need not be identical. Identical values can stand only once. The whole screen tested about 340,000 compounds, of which about 260 (0.076%) were called active.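 How the source made its calls: active means highest replicate inhibition at or above 60% at 9 µM, even if other replicates fall short; inactive means all replicates below 60% inhibition.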 What follows is part of a selection rich in actives, with near analogues and random picks from the rest.
The compounds below were run on Kaposi's sarcoma herpesvirus LANA C-terminal domain (residues 932-1162) DNA binding (assay: inhibitors of KSHV C-LANA binding to DNA, primary screen, biochemical, fluorescence polarization, FAM-LBS DNA, MBP-C-LANA, single point (AID 504423;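 further: 0% = neutral control wells and 100% = 4 µM acridine orange control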)). Conditions: at 9 µM, stronger effect = higher value.

| SMILES | inhibition |
| --- | --- |
| CCCN(CC(=O)Nc1ccc(OC)c(OC)c1)CC(=O)Nc1ccc(F)c(F)c1F | 3.86% (inactive) |
| COCCCNC(=O)C1CC(=O)N(c2ccc(C)cc2)C1 (stereo not drawn) | 0.062% (inactive) |
| O=C(c1ccc(=O)oc1)N1CCC(C(O)(c2ccccc2)c2ccccc2)CC1 | 1.16% (inactive) |
| CCOC(=O)C1CCN(C(=O)Cn2nc(C)c3c(C)n(-c4ccccc4)nc3c2=O)CC1 | -0.173% (inactive) |
| Cc1cc(Br)ccc1NC(=O)CN(C)C(=O)CN1C(=O)NC2(CCCC2)C1=O | 0.321% (inactive) |
| O=C(Nc1c(Br)cc2c(c1Br)Cc1ccccc1-2)C(F)(F)F | -0.671% (inactive) |
| COc1ccc(C(=O)Nc2ccc(C(=O)NCC3CCCO3)cc2)c(OC)c1OC (stereo not drawn) | 2.3% (inactive) |
| Cc1nn(C)cc1N1C(=O)c2cccc3c(N)ccc(c23)C1=O | 73% (active) |
| CO/N=C(\C(=O)N[C@@H]1C(=O)N2C(C(=O)O)=C(COC(C)=O)CS[C@H]12)c1csc(N)n1 (stereo in doubt) | 8.29% (inactive) and 6.28% (inactive) and 10.6% (inactive) |
| C=CCNC(=S)NNC(=O)c1ccc(Br)o1 | 0.832% (inactive) |
| COc1ccccc1N1CCN(Cc2ccc(OC)c3ccccc23)CC1 | -3.69% (inactive) |
| O=C(CN1CCSCC1)N/N=C/c1ccc(F)cc1F | -0.674% (inactive) |
| O=C1C=C(c2cccc(Cl)c2O)C[C@@H](c2ccc(F)cc2)C1 | 0.749% (inactive) |
| C(=N/N1CCN(c2ccccc2)CC1)/c1cccs1 | -0.282% (inactive) |
| COC(=O)C[n+]1cccc2ccccc21 | 70.1% (active) |
| CC1CCN(C(=O)c2ccccc2NC(=O)Cc2ccccc2)CC1 | 2.17% (inactive) |
| CC(=O)Oc1cc2c(C(=O)NCCN3CCOCC3)c(C)oc2c2ccccc12 | -0.716% (inactive) |
| CCCn1nc(C(=O)OCc2nc(N)nc(Nc3ccccc3C)n2)c2ccccc2c1=O | -0.106% (inactive) |
| COc1ccc(Cc2nnc(SCC(=O)c3cccc([N+](=O)[O-])c3)n2C)cc1 | 0.228% (inactive) |
| CCOc1cc(C(=O)OCC(=O)Nc2cccc(C)c2)ccc1OCC(=O)N1CCOCC1 | 0.789% (inactive) |
| Cc1sc2ncn(CC(=O)NCCCC(=O)NCc3ccc(F)cc3)c(=O)c2c1C | 0.451% (inactive) |
| CCCCNS(=O)(=O)c1ccc(S(=O)(=O)n2cnc3ccccc32)cc1 | 0.219% (inactive) |

| SMILES | inhibition |
| --- | --- |
| COc1cc(C(=O)NCc2ccc3c(c2)cc(C)n3C)cc(OC)c1OC | 1.89% (inactive) |
| O=C(Cn1c[n+](CC(=O)c2ccc([N+](=O)[O-])cc2)cn1)c1ccc([N+](=O)[O-])cc1 | -0.902% (inactive) and -2.71% (inactive) |
| CCCN(CC(=O)NC(=O)NC1CCCCC1)CC(=O)Nc1cc(Cl)ccc1Cl | -0.226% (inactive) |
| COc1cccc(-c2nc3n(n2)C(c2ccccc2Cl)C(C(N)=O)=C(C)N3)c1 (stereo not drawn) | -1.68% (inactive) |
| O=C1COc2ccc(C(=O)COC(=O)c3cccnc3Cl)cc2N1 | 4.34% (inactive) |
| Cc1cccc(-c2nc3c(c(SCC(=O)N4CCOCC4)n2)CCCC3)c1 | -0.478% (inactive) |
| O=C(NC(=S)N1CCCCC1c1cccnc1)c1ccccc1 (stereo not drawn) | 1.24% (inactive) |
| COc1cc(CN2CCN(Cc3ccc(C)cc3)CC2)c([N+](=O)[O-])cc1OC | -0.737% (inactive) |
| Cc1cc(/C=N/NC(N)=O)c(C)n1C1CCCCC1 | -1.79% (inactive) |
| Cc1cc(C)c(NC(=O)CN2CCCCCC2)c(C)c1 | 1.26% (inactive) |
| COc1ccccc1CNS(=O)(=O)c1cc(C(=O)NCc2ccccn2)c(Cl)cc1Cl | 2.38% (inactive) |
| COc1cccc(CNC(=O)C2CCCN(c3ncnc4c3nc3n4CCCCC3)C2)c1 (stereo not drawn) | 0.109% (inactive) |
| CCOc1ncccc1C(=O)NCCc1ccc(OC)cc1 | 0.452% (inactive) |
| COc1ccc(C2C(C#N)=C(N)Oc3cc(N)ccc32)cc1OC (stereo not drawn) | -0.0442% (inactive) |
| O=C(NCc1ccncc1)c1cccc(NS(=O)(=O)c2ccc(F)c(F)c2)c1 | -0.916% (inactive) |
| COC(=O)c1c(C)oc(C)c1S(=O)(=O)Nc1ccc(C(C)C)cc1 | -0.597% (inactive) |
| O=C(C1CCN(S(=O)(=O)c2ccc(Br)s2)CC1)N1CCN(C2CCCCC2)CC1 | -0.326% (inactive) |
| CCN(CC(=O)Nc1ccc(OC)cc1)C(=O)c1ccc(Cl)c(S(=O)(=O)N2CCCC2)c1 | 3.81% (inactive) |
| COc1cc(/C=C(\C#N)C(=O)Nc2ccc3ccccc3c2)c([N+](=O)[O-])cc1OC | -1.48% (inactive) |
| CC(=O)Nc1ccc(S(=O)(=O)N(C)CC(=O)NCCC2=CCCCC2)cc1 | 0.609% (inactive) |
| COCCNC(=O)C1CCN(S(=O)(=O)c2ccc3c(c2)OCCO3)CC1 | -0.000473% (inactive) |
| O=C1CCCc2c1[nH]c1ccc(Br)cc21 | -0.926% (inactive) |

| SMILES | inhibition |
| --- | --- |
| COCCCN(C(=O)Cn1ncc2c(=O)oc3ccc(C)cc3c21)C(C)c1ccncc1 (stereo not drawn) | 1.23% (inactive) |
| CC(OC(=O)/C=C/c1ccccc1)C(=O)Nc1ccc(C(N)=O)cc1 (stereo not drawn) | 2.44% (inactive) |
| COc1ccccc1-c1c(C#N)c(N)nc2c1CCC2 | 1.17% (inactive) |
| COc1ccc([C@@H]2[C@@H]3C(=O)N(C(C)(C)C)C(=O)[C@@H]3[C@]3(Cc4ccccc4)C(=O)N(c4cccc(Br)c4)C(=O)N23)cc1 | 0.113% (inactive) |
| O=C(COC(=O)COc1cccc(F)c1)NCC1CCCCC1 | -1.07% (inactive) |
| COc1ccc(NS(=O)(=O)c2ccc(C)c(C(=O)N(C)Cc3ccc(OC)cc3OC)c2)cc1 | 28.6% (inactive) |
| CCC(=O)OCc1c(C(F)(F)F)nn(C)c1Oc1cccc(C(F)(F)F)c1 | 0.811% (inactive) |
| Cc1ccc(N2CCN(C(=O)c3cccs3)CC2)c(C)c1 | 0.336% (inactive) |
| CCC(C)(C)c1ccc(OCC(=O)N(C)C)c(C(C)(C)CC)c1 | 1.97% (inactive) |
| O=C(c1ccccc1)N1CCC(CC2CC(c3ccc(Cl)cc3)=NO2)(C(=O)NCC2CCCCC2)CC1 (stereo not drawn) | 2.87% (inactive) |
| CC(C)(C)NC(=O)CN1CCC(NC(=O)C23CC4CC(CC(C4)C2)C3)CC1 | 0.793% (inactive) |
| CC(=O)c1ccc(N2C(=NC(=O)C(C)C)SC3CS(=O)(=O)CC32)cc1 (stereo not drawn) | -0.954% (inactive) |
| Cc1ccc(S(=O)(=O)/N=C(\N)c2ccc(F)cc2)cc1 | -0.0435% (inactive) |
| Oc1ccc2ccc3cccc[n+]3c2c1 | 141% (active) |
| O=C1OC(Oc2ccc(Br)cc2)(c2ccccc2)c2ccccc21 (stereo not drawn) | -1.96% (inactive) |
| Cc1ccc2c(=O)oc(N(C)C)nc2c1 | 0.463% (inactive) |
| COCc1ccc(CN2CCC(Oc3ccc(C(=O)NCc4ccccn4)cc3)CC2)o1 | -1.54% (inactive) |
| Fc1ccccc1Cc1ccc(Cl)nn1 | -0.587% (inactive) |
| Cc1cc(C)n2nc(C(=O)OCC(=O)N(C)CC(=O)Nc3ccc(F)cc3)nc2n1 | 0.686% (inactive) |
| CC1(c2nnc(-c3ccncc3)o2)CC(c2cccnc2)=NO1 (stereo not drawn) | -1.07% (inactive) |
| Cc1cc(C)c(S(=O)(=O)c2ccc(F)cc2C)c(=O)[nH]1 | -0.026% (inactive) |
| COc1ccc(CN2CCN(Cc3ccc(OC)c(OC)c3OC)CC2)cc1 | 79% (active) |

| SMILES | inhibition |
| --- | --- |
| CCCCN(CCCC)CCCNC(=O)CN1C(=O)COc2ccc(S(=O)(=O)N3CCC(C)CC3)cc21 | 0.15% (inactive) |
| CCC(Cc1ccccc1)NC(=O)C1CCCCC1 (stereo not drawn) | 1.4% (inactive) |
| COC(=O)Cn1c(=NC(=O)CSCC(=O)Nc2cc(C)on2)sc2ccccc21 | 1.43% (inactive) |
| O=C(c1ccco1)N(Cc1nc2ccccc2c(=O)[nH]1)C1CCCC1 | 1.54% (inactive) |
| C=CC1=C(C(=O)O)N2C(=O)[C@@H](NC(=O)/C(=N\OCC(=O)O)c3csc(N)n3)[C@H]2SC1 | 22.9% (inactive) |
| CCOC(=O)C(C)N(c1ccccc1Cl)S(C)(=O)=O (stereo not drawn) | 1.82% (inactive) |
| O=C(Nc1cc(-c2ccccc2)nn1-c1ccccc1F)c1ccc([N+](=O)[O-])cc1 | -1.47% (inactive) |
| CS(=O)(=O)c1ccc2nnn(OCC(=O)Nc3cccc(C#N)c3)c2c1 | 0.484% (inactive) |
| CC(C)CCNC(=O)CC1C(=O)N(Cc2ccccc2)C(C)c2nc3ccccc3n21 (stereo not drawn) | 0.0911% (inactive) |
| CCOc1cc(C(=O)Nc2c(C)ccc3nsnc23)cc(OCC)c1OCC | -1.85% (inactive) |
| C[C@H](CO)N1C[C@H](C)[C@H](CN(C)C(=O)Nc2ccc(C(F)(F)F)cc2)Oc2c(NC(=O)c3ccncc3)cccc2C1=O | -3.26% (inactive) |
| CCOC(=O)C1=C(O)/C(=C/c2cc(C)n(-c3ccccc3)c2C)N=C1C | 73.6% (active) |
| O=C(Nc1ccc2sc3ccccc3c(=O)c2c1)c1ccccc1Cl | -0.526% (inactive) |
| Cc1ccsc1C(=O)N[C@@H](C)c1nnc2ccccn12 | 1.44% (inactive) |
| CS(=O)(=O)N1CCC(C(=O)N2CCN(c3ccccc3)CC2)CC1 | -0.437% (inactive) |
| COC(=O)C1=C(O)/C(=C/c2ccc(OCC(=O)Nc3ccccc3)cc2)N=C1C | 0.272% (inactive) |
| CCC(C)(C)NC(=O)C(c1ccccn1)N(C(=O)c1csnn1)c1ccccc1 (stereo not drawn) | -0.461% (inactive) |
| CC1(C)N=C(c2ccccn2)C(C)(C)N1O | 0.432% (inactive) |
| CC(=O)Nc1ccc(SCC(=O)Nc2ccccc2Oc2ccccc2)cc1 | 1.36% (inactive) |
| CCCn1nc(NC(=O)C(C)C)c2cc3cc(OC)ccc3nc21 | -1.15% (inactive) |
| Cc1cc(C)nc(NNC2=CC(=O)CC(C)(C)C2)n1 | 2.32% (inactive) |
| CCOc1ccc(N(CC)S(=O)(=O)c2cccc3nsnc23)cc1 | 3.87% (inactive) |
